The structures appear in SMILES notation. Counter-ions that a name gives are not always drawn. ± gives the standard deviation of the averaged measurements.

Consider 14 compounds from the supplement of paper PMC4100887.

For the assay, the system named is IMR-90. The experiment in a line: relative cell viability (ATPlite) vs untreated control (fraction); higher = less toxic. The following applies: 1 µM; 72 h. For orientation: ATP-based viability assays read luminescence as a measure of living cells.
Regarding `CCN(CC)CCCCN1c2ccccc2Oc2ccc(Cl)cc21` [Akt Inhibitor X], the relative cell viability is 0.889 ± 0.093.

As for `c1cc(-c2cnn3cc(-c4ccc(OCCN5CCCCC5)cc4)cnc23)ccn1` [AMPK Inhibitor, Compound C], the relative cell viability was 0.86 ± 0.092.

In turn, `Cn1cnc2cc3c(Nc4cccc(Br)c4)ncnc3cc21` gave a relative cell viability of 0.973 ± 0.054.

The compound `OCC(O)CCO/N=C1\C(c2c(O)[nH]c3ccccc23)=Nc2ccccc21` (centres undefined) [Indirubin Derivative E804] came in with a relative cell viability of 0.974 ± 0.098.

`CC[n+]1c(/C=C/N(C)c2ccccc2)n(-c2ccccc2)c2ccc(-c3nc4ccccc4s3)cc21` [Akt Inhibitor IV] displayed a relative cell viability of 0.924 ± 0.1.

Compound `CC(C)n1cnc2c(NCc3ccccc3)nc(NCCCO)nc21` [Bohemine] displayed a relative cell viability of 1.03 ± 0.066.

Compound `NC(N)=NCCNS(=O)(=O)c1cccc2cnccc12` [HA 1004, Dihydrochloride] displayed a relative cell viability of 1.01 ± 0.1.

Regarding `COc1cc2ncc(-c3ccccc3)nc2cc1OC`, the relative cell viability turned out to be 1.1 ± 0.066.

Turning to `O=c1cc(N2CCNCC2)oc2c(-c3ccccc3)cccc12`, the relative cell viability worked out at 0.987 ± 0.049.

In turn, `COc1cc2ncnc(N3CCN(C(=O)Nc4ccc(Oc5ccccc5)cc4)CC3)c2cc1OC` [PDGF Receptor Tyrosine Kinase Inhibitor III] showed a relative cell viability of 1.01 ± 0.086.

As for `CCC(=O)Nc1ccc2ncnc(Nc3cccc(Br)c3)c2c1`, the relative cell viability is 0.982 ± 0.058.

Regarding `O=C(c1cc2cc(O)ccc2[nH]1)c1cc2cc(O)ccc2[nH]1` [Flt-3 Inhibitor II], the relative cell viability came out at 1.04 ± 0.085.

On to `Cc1cc(Nc2nc(-c3ccccc3)nc3ccccc23)n[nH]1` [GSK-3 Inhibitor XIII], for which the relative cell viability stood at 1 ± 0.059.

Regarding `COc1ccc2nc3n[nH]c(C)c3c(NCCOCCO)c2c1`, the relative cell viability turned out to be 1 ± 0.077.
